Data as given in PubChem BioAssay.
Unmarked numbers belong to inactive results. Where a call stands in place of a potency, no number is given. For some assays here: Potency and affinity values are given separately. The source made the active and inactive calls. Unless noted, the rule behind the calls is not given here.

Key:
[1] = antimalarial activity against Dd2 strain (AID 2302;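 active = growth inhibition above 50% at the single 2 µM test dose, taken to imply half-maximal potency below 2 µM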); conditions: P. falciparum Dd2 in RBCs, LDH growth readout, 72 h; at 2 µM; active compounds read high
[2] = HepG2 cytotoxicity, primary screen, cytotoxicity control for P. falciparum antimalarial project, cell-based, ATP luminescence (AID 2303;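 active = inhibition above 50%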); conditions: HepG2 viability, 24-48 h, at 10 µM, active compounds read high
[3] = target: L-lactate dehydrogenase (Plasmodium falciparum (isolate CDC / Honduras)) (UniProt Q27743); assay: PfLDH activity inhibition – cell lysate, 3D7 strain, counter-screen for P. falciparum growth inhibition project (AID 2304); conditions: P. falciparum 3D7 crude extract, LDH APAD/NBT absorbance; at 2 µM; active compounds read high
[4] = inhibition of 3D7 malaria parasite growth – strain 3D7 (AID 2306); conditions: P. falciparum 3D7 erythrocytic growth, LDH absorbance, 72 h; at 2 µM; active compounds read high
[5] = target: Calcium-dependent protein kinase 1 (Plasmodium falciparum (isolate 3D7)) (UniProt P62344); assay: PfCDPK1 kinase inhibitors, biochemical, TCAMS library (AID 1159585; cut-off not given, nearly all actives have IC50 up to about 0.98 µM;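 note: inhibitors leave more ATP so luminescence rises with inhibition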); conditions: recombinant PfCDPK1, Kinase-Glo ATP depletion luminescence
[6] = target: Plasmodium falciparum protein kinase 6 (PK6, PF3D7_1337100) (UniProt Q8IDW1); assay: PfPK6 kinase inhibitors, biochemical, TCAMS library (AID 1159586); conditions: recombinant PfPK6, Kinase-Glo ATP depletion luminescence
[7] = target: Protein kinase 7 (PK7), Plasmodium falciparum 3D7 (PF3D7_0213400) (UniProt Q7YTF7); assay: inhibition of Plasmodium PK7 catalytic activity – biochemical, TCAMS antimalarial set, Kinase-Glo luminescence (AID 1159587); conditions: recombinant PfPK7, Kinase-Glo ATP depletion luminescence
[8] = target: Calcium-dependent protein kinase 4 (Plasmodium falciparum (isolate 3D7)) (UniProt Q8IBS5); assay: PfCDPK4 kinase inhibitors, biochemical, TCAMS library (AID 1159588; cut-off not given, nearly all actives have IC50 up to about 0.91 µM); conditions: recombinant PfCDPK4, Kinase-Glo ATP depletion luminescence
Sequence of Calcium-dependent protein kinase 4 (Plasmodium falciparum (isolate 3D7)) (Q8IBS5 whole entry, looked up): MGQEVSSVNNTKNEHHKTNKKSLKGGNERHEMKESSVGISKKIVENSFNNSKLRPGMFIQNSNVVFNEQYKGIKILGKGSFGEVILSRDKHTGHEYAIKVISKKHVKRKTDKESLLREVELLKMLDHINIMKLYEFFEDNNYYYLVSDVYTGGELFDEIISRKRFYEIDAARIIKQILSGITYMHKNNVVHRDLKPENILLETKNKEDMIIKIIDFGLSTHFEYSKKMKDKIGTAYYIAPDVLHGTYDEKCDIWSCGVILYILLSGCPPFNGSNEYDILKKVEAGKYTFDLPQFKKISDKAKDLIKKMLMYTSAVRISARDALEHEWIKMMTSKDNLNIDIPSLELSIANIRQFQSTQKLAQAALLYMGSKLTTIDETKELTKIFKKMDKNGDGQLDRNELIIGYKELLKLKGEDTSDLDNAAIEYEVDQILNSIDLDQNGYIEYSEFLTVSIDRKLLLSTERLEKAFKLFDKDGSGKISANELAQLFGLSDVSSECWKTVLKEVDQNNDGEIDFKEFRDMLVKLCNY

Sequence of Protein kinase 7 (PK7), Plasmodium falciparum 3D7 (PF3D7_0213400) (Q7YTF7 1-343): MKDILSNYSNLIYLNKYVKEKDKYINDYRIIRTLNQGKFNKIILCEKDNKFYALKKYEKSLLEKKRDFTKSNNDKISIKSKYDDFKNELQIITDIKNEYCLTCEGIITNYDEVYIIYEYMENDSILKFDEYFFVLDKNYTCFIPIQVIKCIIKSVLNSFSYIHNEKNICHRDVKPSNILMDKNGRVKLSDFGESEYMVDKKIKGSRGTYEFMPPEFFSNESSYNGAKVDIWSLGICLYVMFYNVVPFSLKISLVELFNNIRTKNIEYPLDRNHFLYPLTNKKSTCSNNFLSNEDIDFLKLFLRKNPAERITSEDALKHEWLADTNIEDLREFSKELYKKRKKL
Sequence of Calcium-dependent protein kinase 1 (Plasmodium falciparum (isolate 3D7)) (P62344 whole entry, looked up): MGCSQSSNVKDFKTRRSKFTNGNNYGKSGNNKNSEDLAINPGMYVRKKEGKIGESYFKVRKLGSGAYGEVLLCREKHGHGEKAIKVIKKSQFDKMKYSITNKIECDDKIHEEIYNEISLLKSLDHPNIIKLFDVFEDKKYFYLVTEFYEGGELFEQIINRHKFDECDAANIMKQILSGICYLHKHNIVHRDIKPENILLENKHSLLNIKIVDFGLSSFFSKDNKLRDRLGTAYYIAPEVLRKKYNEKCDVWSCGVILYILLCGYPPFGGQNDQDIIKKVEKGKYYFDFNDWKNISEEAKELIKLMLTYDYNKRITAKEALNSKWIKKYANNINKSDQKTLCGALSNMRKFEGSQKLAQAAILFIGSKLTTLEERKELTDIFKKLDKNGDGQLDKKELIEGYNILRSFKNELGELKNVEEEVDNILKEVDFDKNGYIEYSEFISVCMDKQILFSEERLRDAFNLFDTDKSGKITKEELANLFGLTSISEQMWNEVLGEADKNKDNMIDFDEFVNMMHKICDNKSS
Sequence of L-lactate dehydrogenase (Plasmodium falciparum (isolate CDC / Honduras)) (Q27743 whole entry, looked up): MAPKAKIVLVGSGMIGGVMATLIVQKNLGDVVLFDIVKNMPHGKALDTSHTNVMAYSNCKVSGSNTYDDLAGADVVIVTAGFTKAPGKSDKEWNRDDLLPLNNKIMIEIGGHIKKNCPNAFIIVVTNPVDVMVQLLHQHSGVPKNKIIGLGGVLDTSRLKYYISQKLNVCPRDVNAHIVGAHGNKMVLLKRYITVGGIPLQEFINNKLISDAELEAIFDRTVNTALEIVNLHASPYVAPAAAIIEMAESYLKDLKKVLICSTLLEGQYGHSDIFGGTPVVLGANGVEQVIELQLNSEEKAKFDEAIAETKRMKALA
Sequence of Plasmodium falciparum protein kinase 6 (PK6, PF3D7_1337100) (Q8IDW1 1-305): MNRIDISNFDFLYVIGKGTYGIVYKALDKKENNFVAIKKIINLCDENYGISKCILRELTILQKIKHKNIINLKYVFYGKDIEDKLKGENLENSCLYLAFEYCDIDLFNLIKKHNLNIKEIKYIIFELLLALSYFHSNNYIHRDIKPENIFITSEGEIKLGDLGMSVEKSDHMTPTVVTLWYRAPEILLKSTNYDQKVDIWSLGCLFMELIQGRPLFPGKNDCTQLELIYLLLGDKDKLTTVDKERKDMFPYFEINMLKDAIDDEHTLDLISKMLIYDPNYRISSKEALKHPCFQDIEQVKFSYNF

Row | Structure (SMILES) | growth inhibition [1] | inhibition [2] | inhibition [3] | growth inhibition [4] | outcome [5] | outcome [6] | outcome [7] | outcome [8]
1 | O=C(Nc1ccc(Cl)cc1)Nc1ccc(Cn2ncc(N3CCCNCC3)c(Cl)c2=O)cc1 | 11% | 49% | 1% | 85% (active) | inactive | inactive | inactive | inactive
2 | Cc1ccc(NC(=O)c2ccc(CN3CCCN(Cc4cccc(O)c4)CC3)cc2)cc1 | 31% | 39% | -5% | 90% (active) | inactive | inactive | inactive | inactive
3 | O=C(N[C@@H](Cc1ccccc1)C(=O)NCCN1CCCC1)c1ccc(O)c(-c2ccc(Cl)c(Cl)c2)c1 | 46% | 8% | -2% | 95% (active) | inactive | inactive | inactive | inactive
4 | N=C(N)c1ccc(NN=Cc2ccc(Oc3ccc(C(=N)N)cc3)cc2)cc1 | 100% (active) | 18% | 0% | 99% (active) | inactive | inactive | inactive | inactive
5 | CC(C)(C)c1cc(C(=O)Nc2ccc(C(=N)N)cc2)c(O)c(C(C)(C)C)c1 | 88% (active) | 4% | -2% | 101% (active) | inactive | inactive | inactive | inactive
6 | CS(=O)(=O)Nc1ccc(OCCCCCCOc2ccc(NS(C)(=O)=O)cc2)cc1 | 82% (active) | 3% | 4% | 93% (active) | inactive | inactive | inactive | inactive
7 | C=CCN1CCC(N(Cc2cccc(Oc3ccccc3)c2)C(=O)C(c2ccccc2)c2ccccc2)CC1 | 79% (active) | 7% | -5% | 87% (active) | inactive | inactive | inactive | inactive
8 | Fc1ccc2[nH]c(-c3ccccc3)nc2c1CN1CCC(N2CCCC2)CC1 | 30% | 2% | -2% | 100% (active) | inactive | inactive | inactive | inactive
9 | CCOc1ccc(-c2nc(NC(=O)CS(=O)(=O)c3ccccc3)sc2C)cc1 | 59% (active) | 6% | 2% | 100% (active) | inactive | inactive | inactive | inactive
10 | CCOc1ccc(-c2nonc2NC(=O)c2ccco2)cc1OCC | 77% (active) | 3% | -1% | 97% (active) | inactive | inactive | inactive | inactive
11 | O=C(Cn1cnc2c(nnn2Cc2ccccc2F)c1=O)Nc1ccc2c(c1)OCCO2 | 1% | -6% | -2% | 86% (active) | inactive | inactive | inactive | inactive
12 | FC(F)(F)c1cnc(Sc2nnc(-c3ccco3)o2)c(Cl)c1 | 97% (active) | -1% | -4% | 98% (active) | inactive | inactive | inactive | inactive
13 | CCOC(=O)c1ccc2nc(-c3ccc(C(=O)NCc4ccc(C(C)(C)C)cc4)cc3)[nH]c2c1 | 34% | -9% | -3% | 94% (active) | inactive | inactive | inactive | inactive
14 | Cc1cccc2[nH]c(-c3ccc(-c4ccc(CNCc5cccc(N)c5)cc4)s3)nc12 | 78% (active) | 10% | -2% | 102% (active) | inactive | inactive | inactive | inactive
15 | Nc1c2c(nc3ccc(Oc4ccc(Br)cc4Br)cc13)CCCC2 | 47% | 33% | 0% | 99% (active) | inactive | inactive | inactive | inactive
16 | COc1ccc(-c2nc(NC(=O)Cc3cccc(OC)c3)sc2C)cc1 | 77% (active) | 1% | -3% | 101% (active) | inactive | inactive | inactive | inactive
17 | CC(C)CNCc1cccc(-c2ccc(CN(CCCN3CCN(C)CC3)C(=O)/C=C/c3ccccc3)cc2)c1 | 90% (active) | 48% | -2% | 92% (active) | inactive | inactive | inactive | inactive
18 | O=[N+]([O-])c1cccc(CNCC2CCN(Cc3ccc(O)cc3)CC2)c1 | 5% | 8% | 1% | 98% (active) | inactive | inactive | inactive | inactive
19 | CCCSc1nc2c(c(=O)n1Cc1ccco1)C1(CCCCC1)Cc1ccccc1-2 | 95% (active) | -1% | 0% | 100% (active) | inactive | inactive | inactive | inactive
20 | CC1(C)CNCc2cc(NC(=O)/C=C/c3ccc(Cl)cc3)ccc21 | 26% | 23% | -9% | 82% (active) | inactive | inactive | inactive | inactive

Row | Structure (SMILES) | growth inhibition [1] | inhibition [2] | inhibition [3] | growth inhibition [4] | outcome [5] | outcome [6] | outcome [7] | outcome [8]
21 | Cc1ccccc1Nc1nc(NCCCO)c2ccccc2n1 | 50% (active) | -1% | -5% | 83% (active) | inactive | inactive | inactive | inactive
22 | OC(CNc1ccnc(Nc2ccc(Cl)cc2)n1)c1ccccc1C(F)(F)F (stereo not given) | 28% | 22% | 0% | 98% (active) | inactive | inactive | inactive | inactive
23 | O=C1OC2(CN1CC1CCN(Cc3ccc(O)cc3Cl)C1)c1ccccc1-c1ccccc12 (stereo not given) | 84% (active) | 16% | 2% | 84% (active) | inactive | inactive | inactive | inactive
24 | COc1ccc(CNc2nccc3ccc(-c4ccc(N)nc4)cc23)cc1 | 49% | 7% | 2% | 93% (active) | inactive | inactive | inactive | inactive
25 | Cc1cccc(C)c1N1CCN(C2CCC(NC(=O)c3cc4ccccc4[nH]3)CC2)CC1 (stereo not given) | 64% (active) | 31% | -7% | 101% (active) | inactive | inactive | inactive | inactive
26 | O=C(NCc1cccc(Cl)c1)c1ccc(CNC2CCN(Cc3ccccc3)CC2)cc1 | 50% (active) | 13% | 5% | 100% (active) | inactive | inactive | inactive | inactive
27 | Cc1cccc2[nH]c(-c3ccc(-c4cccc(CN5CCN(c6ccc(C#N)cn6)CC5)c4)s3)nc12 | 8% | 37% | 2% | 85% (active) | inactive | inactive | inactive | inactive
28 | Cc1ccoc1C(=O)Nc1ccc(-c2cccc(-c3nc4c(C)cccc4[nH]3)c2)cc1 | 69% (active) | 15% | -4% | 95% (active) | inactive | inactive | inactive | inactive
29 | O=c1cc(NCCC(CNCc2ccoc2)NCc2cc(Br)cc(Br)c2)[nH]c2ccccc12 (stereo not given) | 28% | -6% | -1% | 92% (active) | inactive | inactive | inactive | inactive
30 | CC(CN(C)C)C(=O)Nc1ccc(-c2cccc(-c3nc4ccc(C(F)(F)F)cc4[nH]3)c2)cc1 (stereo not given) | 85% (active) | 30% | -1% | 101% (active) | inactive | inactive | inactive | inactive
31 | CN1CCC(NCc2cccc(-c3cnc(NCc4ccccc4)nc3)c2)CC1 | 67% (active) | 12% | 4% | 102% (active) | inactive | inactive | inactive | inactive
32 | O=C(Nc1ccc(I)cc1)Nc1ccc(Cn2ncc(N3CCCNCC3)c(Cl)c2=O)cc1 | 30% | 35% | 0% | 86% (active) | inactive | inactive | inactive | inactive
33 | O=C(c1cccc(-c2ccc(-c3nc4ccc(F)cc4[nH]3)s2)c1)N1CCCCC1CN1CCC(O)C1 (stereo not given) | 85% (active) | 23% | 2% | 101% (active) | inactive | inactive | inactive | inactive
34 | CCN(CCC1(c2ccc(Cl)c(Cl)c2)CN(C(=O)c2cc(OC)c(OC)c(OC)c2)CCO1)[C@@H]1C[C@@H]2c3ccccc3C[C@@H]21 (stereo not given in full) | 65% (active) | 26% | -4% | 80% (active) | inactive | inactive | inactive | inactive
35 | Clc1ccc(CNc2nc(NCCc3cnc[nH]3)nc(Nc3ccc4c(c3)OCO4)n2)cc1 | 6% | 8% | -2% | 84% (active) | inactive | inactive | inactive | inactive
36 | COc1cc(NC(=O)c2ccc3c(=O)n(Cc4ccccc4)c(=S)[nH]c3c2)cc(OC)c1OC | 47% | 6% | -3% | 94% (active) | inactive | inactive | inactive | inactive
37 | CC[C@H](NC(=O)c1c(N)c(-c2sccc2Cl)nc2ccccc12)c1ccccc1 | 92% (active) | 0% | -4% | 99% (active) | inactive | inactive | inactive | inactive
38 | OCCOCn1cnc2cnc(N[C@H]3OC[C@H](O)[C@@H](O)[C@@H]3O)nc21 | -2% | 42% | 0% | 82% (active) | inactive | inactive | inactive | inactive
39 | Fc1cccc(Nc2nc(NCc3ccc4ccsc4c3)nc(Nc3cccc(F)c3)n2)c1 | 11% | -2% | -1% | 94% (active) | inactive | inactive | inactive | inactive
40 | COc1cccc(CN2CCCN(Cc3cccc(NC(=O)c4ccc(-c5ccccc5)cc4)c3)CC2)c1 | 8% | 35% | -1% | 86% (active) | inactive | inactive | inactive | inactive
